Experimental data taken from publication PMC5700166.

biological target: GST-Hu-p50 (Homo sapiens, UniProt P19838 7-356); assay: protein-binding microarray (PBM); PBM: ~300 nM protein, 6 mM HEPES pH 7.8, 80 mM KCl, 0.5 mM EDTA, 0.5 mM EGTA, 6% glycerol, 35 ng/ul poly-dIdC, 1% milk, 1 h, room temperature; Ap Aiptasia and Nv Nematostella (sea anemones) / Co Capsaspora / Aq Amphimedon (sponge) / Dm Drosophila / Hu human; RHD is the Rel homology domain; high values mean tight binding; conditions: dsDNA, one strand shown
Sequence (P19838 7-356): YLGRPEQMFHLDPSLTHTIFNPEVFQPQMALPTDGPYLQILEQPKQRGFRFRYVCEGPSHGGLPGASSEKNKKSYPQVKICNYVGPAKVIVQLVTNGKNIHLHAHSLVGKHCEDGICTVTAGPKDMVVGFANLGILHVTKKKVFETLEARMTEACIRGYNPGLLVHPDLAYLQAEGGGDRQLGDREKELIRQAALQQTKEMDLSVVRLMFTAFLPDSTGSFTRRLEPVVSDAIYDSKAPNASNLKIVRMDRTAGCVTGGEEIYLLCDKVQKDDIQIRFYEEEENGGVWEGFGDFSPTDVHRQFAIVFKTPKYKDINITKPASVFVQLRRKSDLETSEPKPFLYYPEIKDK

Point of comparison: “CCGATTAACATCAATTCCCCAGGTGATGTTAATCGGGTCTTGATTCGCTTGACGCTGCTG”, binding signal 4.94 z-score. Against it:
- CCGATTAACATCAGGGGATTTGATGATGTTAATCGGGTCTTGATTCGCTTGACGCTGCTG — higher, 6.12 z-score
- CCGATTAACATCAAAAATCCCCTTGATGTTAATCGGGTCTTGATTCGCTTGACGCTGCTG — higher, 8.54 z-score
- CCGATTAACATCAGGGGGAGTAATGATGTTAATCGGGTCTTGATTCGCTTGACGCTGCTG — higher, 5.72 z-score
- CCGATTAACATCACTCATCCCCGTGATGTTAATCGGGTCTTGATTCGCTTGACGCTGCTG — lower, 2.23 z-score
- CCGATTAACATCAGAATTCCCCATGATGTTAATCGGGTCTTGATTCGCTTGACGCTGCTG — higher, 6.62 z-score
- CCGATTAACATCAATCCTCCCCCTGATGTTAATCGGGTCTTGATTCGCTTGACGCTGCTG — lower, 4.83 z-score
- CCGATTAACATCACCCTTCCCCCTGATGTTAATCGGGTCTTGATTCGCTTGACGCTGCTG — lower, 4.43 z-score
- CCGATTAACATCAGGGGACTCACTGATGTTAATCGGGTCTTGATTCGCTTGACGCTGCTG — lower, 4.32 z-score
- CCGATTAACATCAGGGGGATTAATGATGTTAATCGGGTCTTGATTCGCTTGACGCTGCTG — higher, 6.36 z-score
- CCGATTAACATCAGGGGGATAACTGATGTTAATCGGGTCTTGATTCGCTTGACGCTGCTG — higher, 5.17 z-score
- CCGATTAACATCACGATTTCCCCTGATGTTAATCGGGTCTTGATTCGCTTGACGCTGCTG — higher, 6.24 z-score
- CCGATTAACATCAAAATACTCCCTGATGTTAATCGGGTCTTGATTCGCTTGACGCTGCTG — lower, 3.64 z-score
- CCGATTAACATCAGGGGAATTTATGATGTTAATCGGGTCTTGATTCGCTTGACGCTGCTG — higher, 7.75 z-score
- CCGATTAACATCAGGGGGTTCCATGATGTTAATCGGGTCTTGATTCGCTTGACGCTGCTG — higher, 5.73 z-score
- CCGATTAACATCAGGGGGATTCATGATGTTAATCGGGTCTTGATTCGCTTGACGCTGCTG — higher, 7.07 z-score
- CCGATTAACATCACACAACCCCCTGATGTTAATCGGGTCTTGATTCGCTTGACGCTGCTG — lower, 4.68 z-score
- CCGATTAACATCAATACTTCCCCTGATGTTAATCGGGTCTTGATTCGCTTGACGCTGCTG — higher, 6.19 z-score
- CCGATTAACATCAAGATTTCCCATGATGTTAATCGGGTCTTGATTCGCTTGACGCTGCTG — lower, 3.33 z-score
- CCGATTAACATCAAATTGTCCCCTGATGTTAATCGGGTCTTGATTCGCTTGACGCTGCTG — higher, 4.96 z-score
- CCGATTAACATCAGGGTATTTTATGATGTTAATCGGGTCTTGATTCGCTTGACGCTGCTG — higher, 5.87 z-score
- CCGATTAACATCACAATCCCCCCTGATGTTAATCGGGTCTTGATTCGCTTGACGCTGCTG — higher, 6.19 z-score
- CCGATTAACATCAGGGGAGTTACTGATGTTAATCGGGTCTTGATTCGCTTGACGCTGCTG — lower, 4.45 z-score
- CCGATTAACATCAGGGGGAAGAATGATGTTAATCGGGTCTTGATTCGCTTGACGCTGCTG — higher, 5.86 z-score
- CCGATTAACATCAGGGCCTCCCCTGATGTTAATCGGGTCTTGATTCGCTTGACGCTGCTG — lower, 3.91 z-score
- CCGATTAACATCAAAGTCCCCCTTGATGTTAATCGGGTCTTGATTCGCTTGACGCTGCTG — higher, 6.67 z-score
- CCGATTAACATCAGGGGGGTTAATGATGTTAATCGGGTCTTGATTCGCTTGACGCTGCTG — higher, 4.97 z-score
- CCGATTAACATCAACTTCCCCCCTGATGTTAATCGGGTCTTGATTCGCTTGACGCTGCTG — higher, 5.76 z-score
- CCGATTAACATCAGGGGGCTATATGATGTTAATCGGGTCTTGATTCGCTTGACGCTGCTG — lower, 3.35 z-score
- CCGATTAACATCAAGGGGGAAAATGATGTTAATCGGGTCTTGATTCGCTTGACGCTGCTG — higher, 7.34 z-score
- CCGATTAACATCAGGATACCCCCTGATGTTAATCGGGTCTTGATTCGCTTGACGCTGCTG — higher, 5.02 z-score
- CCGATTAACATCACCAAATCCCCTGATGTTAATCGGGTCTTGATTCGCTTGACGCTGCTG — higher, 6.6 z-score
- CCGATTAACATCAGGGGCCCCCCTGATGTTAATCGGGTCTTGATTCGCTTGACGCTGCTG — lower, 4.57 z-score
- CCGATTAACATCAGGACTCCCCCTGATGTTAATCGGGTCTTGATTCGCTTGACGCTGCTG — higher, 6.59 z-score
- CCGATTAACATCAAAACTTCCCCTGATGTTAATCGGGTCTTGATTCGCTTGACGCTGCTG — higher, 7.33 z-score
- CCGATTAACATCAGGGGAACGCATGATGTTAATCGGGTCTTGATTCGCTTGACGCTGCTG — lower, 4.2 z-score
- CCGATTAACATCAGGGGACTCCATGATGTTAATCGGGTCTTGATTCGCTTGACGCTGCTG — lower, 4.91 z-score
- CCGATTAACATCAGGGGAAGACCTGATGTTAATCGGGTCTTGATTCGCTTGACGCTGCTG — higher, 4.98 z-score
- CCGATTAACATCAGGGCGCCCCCTGATGTTAATCGGGTCTTGATTCGCTTGACGCTGCTG — higher, 4.97 z-score
